Rows were chosen to be rich in hits. Some 21% of all compounds tested hit in one or more screens of this group.
AMA1 RON2 block: disrupts binding of P. falciparum AMA1 to RON2; AlphaScreen AMA1-biotinylated RON2 peptide binding; Potency, µM (doses to about 58.2 µM), for the others: at the highest dose activity change, negative = inhibition, actives largely listed as inhibitors; 360,000 tested, 0.2% active;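 also: potency is read from the fitted curve at half-maximal effect; 0% = vehicle wells and -100% = peptide control; nearly all actives have a fitted effect of over 45% in size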
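AMA1 (3D7) with his tag at 25 nM final met compounds first, then biotinylated RON2 peptide at 25 nM; detection used donor plus acceptor beads, 10 µg/mL apiece, read by AlphaScreen after 30 min at room temperature.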
CHX counter: counter-screen hit for Shiga toxin inhibitors, cycloheximide; cell reporter, cycloheximide protein synthesis inhibition counterscreen; max response, %; 300,000 tested, 12% active; AID 2314; in the data active = max response mostly above about 13%, no sharp cut-off; inactive = mostly below about 14%; also: read at 38.3 µM for the half of the compounds with a filed dose; 0% is about no effect
Pf growth 96h: inhibits malaria parasite growth, 96 h | P. falciparum luciferase reporter growth, 96 h | Potency, µM (series often up to 28.7 µM), inactives show at the top dose activity change, negative = inhibition, actives largely listed as inhibitors | 320,000 tested, 6.9% active; also: potency is read from the fitted curve at half-maximal effect; % is scaled to controls: 0 for no effect and ±100 for the full control effect
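Cell-based qHTS: luciferase-tagged P. falciparum in erythrocytes (2% hematocrit, 0.05% parasitemia final) incubated with compounds for 96 hours, 37 C, 5% CO2; luciferase detection reagent then added and luminescence measured.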
Shiga inhibitor: Shiga toxin inhibition | Vero cells, Shiga toxin protein synthesis inhibition reporter | inhibition, % at 38.7 µM | 290,000 tested, 9.2% active | AID 2315; in the data active = inhibition mostly above about 28%, no sharp cut-off; inactive = mostly below about 43%; also: 0% is about no effect
HCV inh: blocks hepatitis C virus | AID 651820 | Potency, µM (titrated, usually from 41.8 µM), inactives show top-dose activity change, negative = inhibition, usual class: inhibitors | Huh7.5.1 HCVcc-Cre infection, luciferase reporter, 44 h | 340,000 tested, 3.4% active; also: potency is read from the fitted curve at half-maximal effect; % is scaled to controls: 0 for no effect and ±100 for the full control effect
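Seed cells (1,000/well) for 4 h; treat with compound and infect with HCVcc-Cre, moi about 0.5. Incubate 44 h, then detect luciferase activity.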
Pf growth 48h: P. falciparum growth inhibition at 48 hours (one generation); Potency, µM (doses to about 28.7 µM), inactives show at the top dose activity change, negative = inhibition, most hits filed as inhibitors; 310,000 tested, 5.9% active; AID 504832; P. falciparum luciferase growth in erythrocytes, 48 h; also: potency is read from the fitted curve at half-maximal effect; % is scaled to controls: 0 for no effect and ±100 for the full control effect
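Compounds are pin-transferred into medium, infected erythrocytes (2% hematocrit, 0.1% parasitemia final) are added, and plates sit one parasite generation at 37 C in 5% CO2. Detection reagent is then added and luminescence measured.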
Numbers without * were called inactive; ? = inconclusive; . = no result shown; ! = not confirmed by another sample; [ ] = dose if it differs, or a comment. Unless noted, calls follow the shape of the dose curve; as a rule, active = well fitted curve in the direction sought with a large enough effect; inconclusive = small, poorly fitted or top-dose-only effect, or another doubt; inactive = no such curve, though single readings can be large; an effect the other way counts as inactive or inconclusive.

SMILES	AMA1 RON2 block	CHX counter	Pf growth 96h	Shiga inhibitor	HCV inh	Pf growth 48h
Cc1ccc(/C(N)=N/OC(=O)c2ccc(C)cc2Cl)cc1	7%	80*	2%	26*	?	-58%
O=C(NCc1ccccc1)c1ccc(-c2ccccc2C(F)(F)F)o1	5%	37*!	?	11	3%[8.37 µM]	8%
CCC(C)(C)c1ccc(OCCCC[n+]2ccccc2)c(C(C)(C)CC)c1	-9%	-5	-22%	-7	?	2.1µM*
Cc1cccn2cc(CSc3ccccc3N)nc12	1%	31*	65%	59	.	.
Cc1cccc(-c2cc(C(=O)Nc3ccncc3)c3ccccc3n2)c1	-7%	8.4*	2.3µM*	-2	-17%	1µM*
Cc1ccc(S(=O)(=O)NN2CCCCCC2)cc1	-17%	.	.	.	.	.
COc1ccc(C(=O)C2CCCN(C(=O)C3=CCCC3)C2)c(C)c1 (configuration not stated)	-6%	-2	?	-18	?	-11%
COc1ccc(COC(=O)C2=C(C)NC(=O)NC2c2cccc(Br)c2)cc1 (configuration not stated)	-5%	-2	?	-4	10µM*	?
O=c1[nH]nc(-c2n[nH]c(=O)o2)o1	22%	.	.	.	23%	.
Cc1c(C)n2c(SCC(=O)N3CC(C)OC(C)C3)nnc2[nH]c1=O (configuration not stated)	8%	.	5.2µM*	.	-1%[8.37 µM]	?
Cc1ccc(C)c(C(Nc2ccccc2)c2ccc3ccc(C)nc3c2O)c1 (configuration not stated)	47%	.	.	.	.	.
O=C(Nc1ccccc1C(=O)Nc1ccc2c(c1)OCO2)c1cccs1	-19%	17*	84%	43	-10%	.
COc1ccccc1C(=O)NCCC(=O)Nc1ccc(S(=O)(=O)N2CCC(C)CC2)cc1	-8%	.	?	.	?	?
CCCN(CC(=O)Nc1ccccc1OC)C(=O)c1cc(-c2ccccc2)nn1-c1ccccc1	-8%	.	?	.	11µM*	?
COC(=O)C1C(=O)C=C(Nc2ccc(F)cc2F)CC1c1ccc(OC)cc1 (configuration not stated)	20%	21	-5%	21	13%	1%
CCCC(=O)Nc1ccc(Cl)c(NC(=O)c2ccc([N+](=O)[O-])cc2Cl)c1	-10%	1	?	-3	?	25%
CC12CCC(O)CC1CCC1C2CCC2(C)C(C3=CC(=O)OC3)CCC12O (configuration not stated)	7%	.	.	.	5µM*	.
COC(=O)[C@@H](NC(=O)Nc1ccc(C(C)=O)cc1)C(C)C	-3%	2	3%	-4	4%	-5%
CC1(C(=O)Nc2ccc(Cl)c(Cl)c2)CCN1C(=O)C1CCCCC1 (configuration not stated)	30%	.	.	.	.	.
O=C(Nc1cccc(Cl)c1)c1ccc2c(c1)OCCO2	8%	32*	4%	60*	-18%	255%
O=C(Cc1ccc(-n2c(=O)c3ccccc3n(Cc3ccccc3F)c2=O)cc1)NCC1CCCO1 (configuration not stated)	10%	-2	4.7µM*	-11	-7%	-15%
CC(C)(C)C(C(=O)n1cccc1C#N)c1ccccc1 (configuration not stated)	8%	.	25%	.	5%	21%
O=C(OCc1ccc(Br)cc1F)c1cc2ccccc2oc1=O	15%	8	2%	3	12%	7%
COc1ccc(CN2CCCC(C(=O)c3cccc(OC(C)C)c3)C2)cc1Cn1cccn1 (configuration not stated)	-3%	9	-30%	-12	11µM*	9.3µM*
O=C(CSc1ncccc1C(=O)O)c1cccc(C(F)(F)F)c1	25%	22	109%	39	-18%	241%
SMILES	AMA1 RON2 block	CHX counter	Pf growth 96h	Shiga inhibitor	HCV inh	Pf growth 48h
CCOc1ccccc1/C=N/NC(=O)c1cc(C(C)C)[nH]n1	-7%	36*	4%	65*	?	-1%
Cc1cc(C)cc(NS(=O)(=O)c2c(C)[nH]c(=O)[nH]c2=O)c1	13%	5	2.1µM*	19	8%	12%
O=C1CCc2cc(S(=O)(=O)N3CCCCC3)cc3c2N1CC3	-8%	.	?	.	-7%	?
Cc1cccc2c1CC(C)(C)N=C2C1=C(O)CC(C)(C)CC1=O	10%	-5	13µM*	-8	2%	?
O=c1c2cc(NC(=S)NC3CCCC3)ccc2nc2n1CCCCC2	-5%	30*	?	38	?	-10%
CCn1c(SCC(=O)c2ccc(C)cc2)nnc1-c1ccncc1	-6%	17	?	17	8%	.
O=C(c1ccc(Cl)cc1[N+](=O)[O-])N(Cc1ccccc1)Cc1ccccc1	.	-3	?	-18	-6%	?
Cc1cc(-c2nnc3n2N=C(c2ccc(-c4ccccc4)cc2)CS3)n[nH]1	-7%	6	?	5	-12%	10µM*
Cc1ncoc1C(=O)N1CCCC(N2CCN(c3cccc(C(F)(F)F)c3)CC2)C1 (configuration not stated)	7%	9	-10%	-9	2%	?
CCn1ncc(N2CCOCC2)c(Cl)c1=O	-12%	8	54%	6	4%	0%
COc1cc(OC)cc(-c2c(-c3cccs3)c3cc(Br)ccc3n2C)c1	-1%	.	?	.	?	?
O=C(Nc1ccc2c(c1)OCO2)C1CCN(C(=O)c2ccc(Cl)cc2)CC1	-15%	1	59%	-3	0%	-13%
COc1cccc(NC(=O)c2oc3ccccc3c2NC(=O)C(C)(C)C)c1	5%	13	-2%	57	8.9µM*	?
CC(C)(C)C(=O)Cn1ncc(N2CCOCC2)c(Cl)c1=O	-1%	17*	39%	32*	-3%	.
COc1cc(OC)cc(C(=O)NCCn2ccc3ccccc32)c1	-2%	10	?	-3	?	.
COc1ccc(CN2C[C@@H](CO)O[C@@H](n3cnc4c(NCc5ccc(F)cc5)ncnc43)C2)cc1	-13%	.	.	.	.	.
COc1ccc2[nH]c(=O)c(-c3nnn(-c4ccccc4)n3)cc2c1	5%	2	?	24	8%	8%
COc1ccc(C(=O)CN2CCN(c3cc(C)nc4ccccc34)CC2)cc1	-6%	-3	?	1	10µM*	?
COc1ccc2c(CCNC(=O)c3ccc([N+](=O)[O-])cc3)c[nH]c2c1	10%	2	15%	-9	?	0%
C/C(NC(=O)c1ccccc1)=C1/C(=O)CC2C1C2(C)C (configuration not stated)	-4%	43*	66%	119*	4%	44%

High-throughput results: PubChem BioAssay, National Center for Advancing Translational Sciences (NCATS)
